PubChem BioAssay (Tox21)
Inconclusive results are not listed. Activity calls are given as the source filed them. Unless noted, the call rests on the fitted dose curve; in most records, active means well fitted curve in the direction sought with a large enough effect in the repeat runs; inconclusive means weak or mixed curves; inactive means no such curve, though single readings can be large; an effect the other way counts as inactive or inconclusive. Where a SMILES comes first, the peptide text is derived from it. [ ]: non-standard residue; d: D form. pGlu = O=C1CC[C@@H](C(=O)O)N1

How the values were obtained:
[1] = qHTS assay to identify small molecule agonists of the RXR signaling pathway - cell viability counter screen (AID 1159529);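 further: HEK 293T cells carrying an RXR-alpha UAS beta-lactamase reporter; series mostly up to about 77 µM; nearly all actives have a fitted effect of over 50% in size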
Outline: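 Tox21 10K compounds were tested for cytotoxicity against GeneBLAzer RXR-alpha HEK 293T cells grown in 2% charcoal-stripped FBS. Exposure lasted 16 hr at 37 C, 5% CO2; viability read by CellTiter-Glo luminescence.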

[2] = qHTS assay to identify small molecule antagonists of the retinoid acid receptor (RAR) signaling pathway - cell viability counter screen (AID 1159551); further: nearly all actives have a fitted effect of over 35% in size
Outline: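 C3RL4 RARE-luciferase cells, 1,000/well, incubated overnight, then dosed with compound plus 1 uM retinol (final). After 6 hr at 37 C, viability read by CellTiter-Glo ATP luminescence following 30 min at room temperature.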

[3] = qHTS assay to identify small molecule antagonists of the retinoic acid receptor (RAR) signaling pathway (AID 1159552; further: nearly all actives have a fitted effect of over 50% in size; further: potency means the concentration at half of the fitted maximal effect)
Outline: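 Overnight-plated C3RL4 reporter cells get compound, then retinol to 1 uM final; plates sit 6 hr at 37 C, 5% CO2. A luciferase reagent is added and light output recorded after 30 min at room temperature.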

[4] = qHTS assay to identify small molecule agonists of the retinoic acid receptor (RAR) signaling pathway (AID 1159553); further: potency means the concentration at half of the fitted maximal effect
Outline: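 C3RL4 RARE-luciferase cells were seeded at 1,000/well and grown overnight at 37 C, then exposed to compounds for 6 hr at 37 C, 5% CO2. Luciferase reagent was added and luminescence was read after 30 min at room temperature.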

[5] = qHTS assay to identify small molecule antagonists of the estrogen related receptor (ERR) signaling pathway - cell viability counter screen (AID 1224818); further: series mostly up to about 46 µM
Outline: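 ERR cells, 2,000 per well, compound added after 6 h and incubated 17.5 h at 37 C. Viability read by CellTiter-Fluor fluorescence after a further 30 min at 37 C.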

[6] = qHTS assay to identify small molecule antagonists of the estrogen related receptor signaling pathway with the pleiotropic PPARgamma coactivator (PGC) cell viability counter screen (AID 1224822; further: series mostly up to about 46 µM)
Outline: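 PGC/ERR cells rested 6 h, then compound-treated 17.5 h at 37 C. CellTiter-Fluor added for 30 min at 37 C, viability measured by fluorescence intensity.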

[7] = qHTS assay to identify small molecule antagonists of the estrogen related receptor (ERR) signaling pathway (AID 1224819;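 further: luminescence from an ERR-driven luciferase reporter measured with One-Glo reagent; series mostly up to about 46 µM; nearly all actives have a fitted effect of over 50% in size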)
Outline: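 ERR reporter cell line (NTP) plated at 2,000 cells/well, settled 6 h at 37C/5% CO2, then exposed to LOPAC compounds for 18 h at 37C. One-Glo luciferase luminescence read after 30 min at room temperature.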

[8] = qHTS assay to identify small molecule agonists of the estrogen related receptor (ERR) signaling pathway (AID 1224820)
Excerpt: National Center for Advancing Translational Sciences [NCATS]
NIH Chemical Genomics Center [NCGC]
U.S. Environmental Protection Agency [EPA]
National Institutes of Environmental Health Sciences [NIEHS]
National Toxicology Program [NTP]
Estrogen related receptors (ERRs), the first orphan nuclear receptors discovered, play an important role in the control of cellular energy metabolism. ERRs are required for high-energy production in response to the environmental challenges. ERR-alpha was also identified as an adverse marker for breast cancer progression; ERR-alpha-positive tumors have a poor prognosis. To screen and to identify environmental compounds that perturb the ERR signaling pathways could provide valuable information for potential therapeutic or preventive measures in the treatment of metabolic disease. For identifying ERR agonists, ERR cell line (provided by NTP) has been used to screen LOPAC library.
The ERR cells were dispensed at 2,000 cells/5 ul/well in 1536-well white plates using a Multidrop dispenser. After the assay plates were incubated at a 37 C/5% CO2 incubator for 6 hours, 23 nL of compounds dissolved in DMSO, positive and negative controls or DMSO only was transferred to the assay plate by a pin tool. The plates were incubated at 37 C for 18 hours. 4 ul/well of One-Glo reagent was added into the assay plates using a Flying Reagent Dispenser. After 30 min incubation at room temperature, the luminescence intensity in the plates was measured using a ViewLux plate reader.

[9] = system: estrogen-related receptor alpha (ERRalpha) with PGC-1alpha coactivator, human; assay: qHTS assay to identify small molecule antagonists of the estrogen related receptor signaling pathway with the pleiotropic PPARgamma coactivator (PGC) (AID 1224821; calls by dose curve;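 further: series mostly up to about 46 µM; lower luminescence signal means antagonism of PGC/ERR signalling; nearly all actives have a fitted effect of over 50% in size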)
Outline: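 PGC/ERR reporter cell line, plated 6 h before compound addition, then exposed 18 h at 37 °C. Luciferase activity read by luminescence 30 min after One-Glo addition; decrease indicates antagonism.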

[10] = qHTS assay to identify small molecule agonists of the estrogen related receptor signaling pathway with the pleiotropic PPARgamma coactivator (PGC) (AID 1224823)
Outline: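 PGC/ERR reporter cells seeded 6 h, then exposed to compounds (23 nL in DMSO) for 18 h at 37 C. One-Glo luciferase luminescence read after 30 min at room temperature.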
On the % scale 0 is the no-effect control and ±100 the full control effect.

COC(=O)Nc1ccc(Cl)c(Cl)c1
inactive: Potency [1] | outcome [2] | Potency [3] | Potency [4]

Cc1ccc(C(=O)c2ccccc2)cc1
inactive: Potency [1] | outcome [2] | Potency [3]

Cc1c(N)c(=O)n(-c2ccccc2)n1C
inactive: Potency [1] | outcome [2] | Potency [3] | Potency [4]

CCNC(=O)[C@@H]1CCCN1C(=O)[C@H](CCCN=C(N)N)NC(=O)[C@H](CC(C)C)NC(=O)CNC(=O)[C@H](Cc1ccc(O)cc1)NC(=O)[C@H](CO)NC(=O)[C@H](Cc1c[nH]c2ccccc12)NC(=O)[C@H](Cc1cnc[nH]1)NC(=O)[C@@H]1CCC(=O)N1 ([pGlu]HWSYGLRP-NHEt)
inactive: Potency [1] | outcome [2] | Potency [3]

CO[C@@]1(NC(=O)C(C(=O)O)c2ccc(O)cc2)C(=O)N2C(C(=O)O)=C(CSc3nnnn3C)CO[C@@H]21 (stereo partly drawn)
inactive: Potency [1] | outcome [2] | Potency [3] | Potency [4]

CNC(=O)Nc1ccc(Cl)c(Cl)c1
inactive: Potency [1] | outcome [2] | Potency [3]

CCOC(=O)C1=NOC(c2ccccc2)(c2ccccc2)C1
inactive: Potency [1] | outcome [2] | Potency [3] | Potency [4]

CC1CCC(CO)CC1 (stereo not drawn)
inactive: Potency [1] | outcome [2] | Potency [3]

O=C(O)CC(C(=O)O)S(=O)(=O)O (stereo not drawn)
inactive: Potency [1] | outcome [2] | Potency [3]

CCC(C)(CN(C)C)OC(=O)c1ccccc1 (stereo not drawn)
inactive: Potency [1] | outcome [2] | Potency [3] | Potency [4]

CC(=O)Nc1ccc(OCC(O)CNC(C)C)cc1 (stereo not drawn)
inactive: Potency [1] | outcome [2] | Potency [3]

CCN1CCOCC1
inactive: Potency [1] | outcome [2] | Potency [3] | Potency [4]

CCC1C(=O)OCC1Cc1cncn1C (stereo not drawn)
inactive: Potency [1] | outcome [2] | Potency [3] | Potency [4]

CCNS(=O)(=O)c1ccc(C)cc1
inactive: Potency [1] | outcome [2] | Potency [3] | Potency [4]

O=C1CCCCCCCCCCCCCCO1
inactive: Potency [1] | outcome [2] | Potency [3] | Potency [4]

CCCCCCC1CCC(=O)O1 (stereo not drawn)
inactive: Potency [1] | outcome [2] | Potency [3]

CC12CCC(C(=O)C1=O)C2(C)C (stereo not drawn)
inactive: Potency [1] | outcome [2] | Potency [3] | Potency [4]

COCCOC[C@H](CC1(C(=O)NC2CCC(C(=O)O)CC2)CCCC1)C(=O)Oc1ccc2c(c1)CCC2 (stereo partly drawn)
inactive: Potency [1] | outcome [2] | Potency [3] | Potency [4]

CC(=O)c1cnccn1
inactive: Potency [1] | outcome [2] | Potency [3]

CC(C)(C)c1ccc(-c2ccc(C(C)(C)C)cc2)cc1
inactive: Potency [1] | outcome [2] | Potency [3]

C=CC(=O)OCCCl
inactive: Potency [1] | outcome [2] | Potency [3] | Potency [4]

CC1OC1C1CCC2(C)OC2C1 (stereo not drawn)
inactive: Potency [1] | outcome [2] | Potency [3]

COC(=O)C1=C(C)NC(C)=C(C(=O)OC(C)C)C1c1cccc2nonc12 (stereo not drawn)
active: Potency [3] 21.1 µM
inactive: Potency [1] | outcome [2] | Potency [4]

O=C1c2ccccc2C(=O)c2cc(O)ccc21
active: Potency [4] 17.2 µM
inactive: Potency [1] | outcome [2] | Potency [3]

NC(N)=NCCN1CCCCCCC1
inactive: activity change, negative = cytotoxicity [1] -2.51% [at 0.29 µM] | activity change, negative = cytotoxicity [2] -0.855% [at 0.349 µM] | activity, negative = inhibition [3] 16.3% [at 0.349 µM] | activation [4] 0.885% [at 0.756 µM]

CC(C)=CCC/C(C)=C/C#N
inactive: Potency [1] | outcome [2] | Potency [3]

CC(CC=O)CC(C)(C)C (stereo not drawn)
inactive: Potency [1] | outcome [2] | Potency [3]

c1ccc(CCc2ccccc2)cc1
inactive: Potency [1] | outcome [2] | Potency [3] | Potency [4]

C=C(C)C(=O)OCC1CCCO1 (stereo not drawn)
inactive: Potency [1] | outcome [2] | Potency [3]

O=C(c1ccccc1O)c1ccccc1O
inactive: Potency [1] | outcome [2] | Potency [3] | Potency [4]

CN(C)CCCCCCN(C)C
inactive: Potency [1] | outcome [2] | Potency [3] | Potency [4]

CCCCOCCOC(=O)COc1cc(Cl)c(Cl)cc1Cl
inactive: Potency [1] | outcome [2] | Potency [3]

C[N+](C)(C)CCCCCCCCCC[N+](C)(C)C
inactive: Potency [1] | outcome [2] | Potency [4] | outcome [5] | outcome [6]

O=C(O)CCCC[P+](c1ccccc1)(c1ccccc1)c1ccccc1
inactive: Potency [1] | outcome [2] | Potency [4]

C[N+]12CCC(CC1)C(OC(=O)C(O)(c1ccccc1)c1ccccc1)C2 (stereo not drawn)
inactive: Potency [1] | outcome [2] | Potency [4]

Cc1ccc(C(=O)Nc2ccc(S(=O)(=O)O)c3cc(S(=O)(=O)O)cc(S(=O)(=O)O)c23)cc1NC(=O)c1cccc(NC(=O)Nc2cccc(C(=O)Nc3cc(C(=O)Nc4ccc(S(=O)(=O)O)c5cc(S(=O)(=O)O)cc(S(=O)(=O)O)c45)ccc3C)c2)c1
inactive: Potency [1] | outcome [2] | outcome [5] | outcome [7] | outcome [8] | outcome [9] | outcome [6] | outcome [10]
